Measured values from ChEMBL document CHEMBL3433997, “St. Jude Leishmania screening dataset” (2016).

Key:
Type in all cases: functional
[1] = molecular target: Solute carrier family 2, facilitated glucose transporter member 1 (Homo sapiens) (UniProt P11166); assay: ST_JUDE_LEISH: Cytotoxicity at 2uM final concentration against transgenic Leishmania Mexicana promastigotes LmGLUT1 that are glucose transport deficient and complemented with the human glucose transporter GLUT1. Activity is measured by DNA content using SYBR green in vitro
[2] = molecular target: Hexose transporter 1 (Plasmodium falciparum) (UniProt O97467); assay: ST_JUDE_LEISH: Cytotoxicity at 2uM final concentration against transgenic Leishmania Mexicana promastigotes LmPfHT that are glucose transport deficient and complemented with the Plasmodium falciparum hexose transporter. Activity is measured by DNA content using SYBR green in vitro
[3] = molecular target: Glucose transporter (Leishmania mexicana) (UniProt O61059); assay: ST_JUDE_LEISH: Cytotoxicity at 2uM final concentration against transgenic Leishmania Mexicana promastigotes LmGT2 that are glucose transport deficient and complemented with the L. Mexicana glucose transporter 2. Activity is measured by DNA content using SYBR green in vitro

Chain of Solute carrier family 2, facilitated glucose transporter member 1 (Homo sapiens) (P11166 whole entry): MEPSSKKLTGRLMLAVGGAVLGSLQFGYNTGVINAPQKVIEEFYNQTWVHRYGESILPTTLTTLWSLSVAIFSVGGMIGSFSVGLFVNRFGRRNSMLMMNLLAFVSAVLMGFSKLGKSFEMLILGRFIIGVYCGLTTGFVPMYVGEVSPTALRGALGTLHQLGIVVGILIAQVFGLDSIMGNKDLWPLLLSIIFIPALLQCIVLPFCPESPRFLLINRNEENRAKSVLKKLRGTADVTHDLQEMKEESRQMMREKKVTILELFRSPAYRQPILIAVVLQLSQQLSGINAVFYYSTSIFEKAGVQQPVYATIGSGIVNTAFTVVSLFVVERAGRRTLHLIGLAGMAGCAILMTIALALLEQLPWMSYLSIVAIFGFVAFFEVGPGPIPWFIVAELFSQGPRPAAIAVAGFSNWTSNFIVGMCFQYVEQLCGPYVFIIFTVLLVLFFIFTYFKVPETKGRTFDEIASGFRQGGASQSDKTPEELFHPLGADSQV

Row | SMILES | inhibition [1] [%] | inhibition [2] [%] | inhibition [3] [%]
1 | CCc1ccc(NC(=O)c2ccc(CN3CCCN(CC4CCCCC4)CC3)cc2)cc1 | 7.57 | 10.3 | 7.64
2 | N#Cc1cccc(-c2cnc(N)c(-c3nc4cc(S(N)(=O)=O)ccc4[nH]3)c2)c1 | 1.03 | 1.38 | 2.21
3 | Clc1nc2ccccn2c1C=Cc1ccc2ccccc2n1 | 2.64 | 3.43 | 2.76
4 | CNC(=O)c1ccccc1Nc1nc(Nc2ccc(CCN3CCN(C)CC3)cc2)ncc1Cl | 74.6 | 74.2 | 56
5 | c1ccc(Oc2ccc(Nc3nc(NCCc4c[nH]cn4)nc(NC4CCCC4)n3)cc2)cc1 | 5.3 | 5.86 | 6.19
6 | COc1ccc(NC(=O)/C=C/c2ccc(-c3ccccc3)cc2)cc1N1CCN(C)CC1 | 2.62 | 3.25 | 0.83
7 | O=C(Nc1ccc(C(F)(F)F)cc1)NC1CCN(CCCCCNC(=O)C2CC2c2ccc(Cl)c(Cl)c2)CC1 (configuration not stated) | -1.45 | -1.93 | -1.98
8 | Cc1cccc(C=NN=c2cc(C)[nH]c3ccc(F)cc23)n1 | 6.63 | 6.71 | 4.02
9 | O=C(Nc1ccc(CN2CCN(S(=O)(=O)c3cccc(Cl)c3)CC2)cc1)c1cccs1 | 3.93 | 2.08 | 1.17
10 | CC1(CCCCN2CCC(Cc3ccccc3)CC2)C(=O)Nc2ccccc21 (configuration not stated) | 6.25 | 5.65 | 4.71
11 | CC(C)C[C@H](NC(=O)c1ccc(F)cc1)C(=O)N[C@H](/C=N/NC(=O)c1ccccc1)CCc1ccccc1 | 4.79 | 6.16 | 3.91
12 | CCCCn1c(N)c(N(Cc2ccco2)C(=O)C=Cc2cc(OC)c3c(c2)OCCO3)c(O)nc1=O | 3.56 | 1.02 | 3.32
13 | COc1cc(C=NNc2ccnc3cc(Cl)ccc23)ccc1O | 2.02 | 2.62 | 3.46
14 | C=C[C@H]1CN(CCCCCCC)CC[C@H]1CC(O)Cc1ccnc2cc(O)c(OC)cc12 (some centres not stated) | -1.66 | -0.12 | 0.32
15 | CCN(CC)Cc1cc(Nc2ccnc3cc(Cl)ccc23)ccc1O | -1.88 | 2.29 | 4.65
16 | Brc1ccsc1-c1nc(NC2CCN(Cc3ccccc3)CC2)no1 | -0.23 | 5.86 | -0.38
17 | CNC(=O)c1cc(S(=O)(=O)N2CCN(c3ccccn3)CC2)cs1 | 0.24 | 0.78 | -2.48
18 | NS(=O)(=O)NCCCN1CCN(c2ccccc2)CC1 | 1.95 | 1.37 | 1.5
19 | COc1ccc2nc(-c3ccccc3)cc(N/N=C/c3ccc([N+](=O)[O-])o3)c2c1 | 15.9 | 10.5 | 10.3
20 | COc1ccc(-c2nc(NC(=O)Cc3cccc(OC)c3)sc2C)cc1 | 0.19 | 0.46 | 3.16
21 | CCc1cccc(OCCCON2C(=N)N=C(N)NC2(C)C)c1 | 7.55 | 9.83 | 8.16
22 | Cc1cc(NC2CCCC2)nc(Nc2ccccc2C)n1 | 12.6 | 7.5 | 4.09
23 | CN1CCN(CCCNCc2ccccc2-c2cccc(CNCc3ccc4c(c3)OCO4)c2)CC1 | -1.31 | -0.45 | 2.45
24 | CO/C(=C\C=C\c1cc2cc(Cl)c(Cl)cc2[nH]1)C(=O)NCCCN1CCN(c2ccncc2)CC1 | 4.85 | 3.18 | 3.48
25 | Cc1[nH]c2c(C)cccc2c1C1CCN(CCC2CCN(C(=O)/C=C/c3ccc(Cl)c(Cl)c3)CC2)CC1 | 3.84 | 3.13 | 2.49

Row | SMILES | inhibition [1] [%] | inhibition [2] [%] | inhibition [3] [%]
26 | Cc1cc(N(C)C)nc(Nc2ccc(NC(=O)C(C)Oc3ccccc3)cc2)n1 (configuration not stated) | 13.2 | 14.5 | 9.35
27 | CCc1ccc(O)c(-c2cc(C(=O)Nc3cccnc3)[nH]n2)c1 | 1.69 | 0.53 | 2.29
28 | COc1cc(O)c2c(=O)c(OC)c(-c3cccc(Cl)c3OCC(=O)O)oc2c1OC | -2.29 | -1.48 | -0.46
29 | CN1C(=O)C(=NN=C(S)N2CCOCC2)c2ccccc21 | 23.4 | 63.9 | 12.7
30 | CCOC(=O)c1[nH]c2cc(Cl)cc(Cl)c2c1/C=C/C(=O)Nc1ccc(-c2cnc(NC(C)=O)[nH]2)cc1 | -1.61 | -2.31 | -1.73
31 | Cc1cccc2nc(-c3ccc(-c4cccc(CNCCN(C)C)c4)cc3)[nH]c12 | 3.31 | 2.84 | 0.95
32 | CCOc1cc2c(cc1OCC)C(c1ccc(O)c(Cl)c1)NCC2 (configuration not stated) | 11.9 | 13.1 | 10.3
33 | Oc1ccc(CN2CCC(N3CCN(CCc4ccccc4)CC3)C(O)C2)cc1Cl (configuration not stated) | 1.3 | -0.2 | 2.61
34 | O=C(Nc1cccc(CN2CCN(C(=O)c3cccc(F)c3)CC2)c1)c1ccco1 | 2.27 | 2.31 | 0.61
35 | CS(=O)(=O)N(c1ccccc1)c1cc(C(=O)N[C@@H](Cc2ccccc2)[C@H](O)CNC2CCCCC2)cc(N2CCCC2=O)c1 | 1.9 | 1.63 | 0.49
36 | CN(C(=O)NCCc1ccccc1)C1CCN(CCCCCNC(=O)/C=C/c2ccc(Cl)c(Cl)c2)CC1 | 14.9 | 12 | 12.4
37 | Cc1cc(NC(=O)NCCN2CCC(NC(=O)c3ccc(C(F)(F)F)cc3)CC2)c2ccccc2n1 | 0.67 | 0.01 | -0.57
38 | N=C(N)Nc1cccc(NC(=O)Nc2cccc(NC(=N)N)c2)c1 | 6.92 | 4.83 | 3.86
39 | CC(C)(C)C(=O)Nc1c(-c2cc(=O)oc3cc4c(cc23)CCC4)oc2ccccc12 | 4.02 | 4.1 | 5.42
40 | Cc1ccc2nc(C)cc(N/N=C/c3ccccc3[N+](=O)[O-])c2c1 | 10.8 | 6.78 | 7.96
41 | CC(C)c1ccc(NC(=O)c2ccc(C(=O)NC3CCN(CC4CCCCC4)CC3)cc2)cc1 | 0.94 | -0.49 | 0.52
42 | CCN(CCCN1CCCCC1)c1cc(C)nc(Nc2ccc(Oc3ccccc3)cc2)n1 | 5.66 | 5.07 | 5.44
43 | CC(=O)Nc1cccc(C(=O)Nc2cccc(-c3cccc(-c4nc5cc(F)ccc5[nH]4)c3)c2)c1 | 3.73 | 3.51 | 7.22
44 | Cc1cc(N(C)C)nc(Nc2ccc(NC(=O)c3c(F)cccc3F)cc2)n1 | 6.1 | 6.29 | -2.85
45 | CCn1c(-c2nonc2N)nc2c(-c3cccc(NC(=O)Nc4cccc(Cl)c4)c3)ncc(OCCCN)c21 | 4.22 | 3.86 | 2.75
46 | C(=N\Nc1nccc2sc(-c3cccnc3)cc12)/c1ccncc1 | 5.3 | 5.29 | 1.98
47 | O=C(/C=C/c1ccc(Cl)c(Cl)c1)NC1CCN(Cc2cccc(O)c2)CC1 | 2.92 | 4.2 | -2.96
48 | Cc1ccc(S(=O)(=O)Nc2ccc(Nc3nccc(Nc4cccc5[nH]ncc45)n3)cc2)cc1 | 1.77 | 2.62 | 0.3
49 | Cc1ccccc1Cn1ccc2c3c(N)nc(N)nc3ccc21 | 92.7 | 87.7 | 81.9
50 | COc1ccc(CCNC(=O)c2cnc3c(c2)nc(-c2c[nH]c(-c4ccccc4)n2)n3CCc2c[nH]cn2)cc1 | 1 | -1.24 | 2.62

Row | SMILES | inhibition [1] [%] | inhibition [2] [%] | inhibition [3] [%]
51 | CC(=O)N(C)c1cccc(CNc2cc(C)nc(Nc3ccc(C)cc3)n2)c1 | 4.41 | 4.95 | 0.91
52 | Cc1nc2ccccn2c1C1(O)C(=O)Nc2c(Cl)cc(Cl)cc21 (configuration not stated) | 5.72 | 4.95 | 2.71
53 | C=C(C)C1CC=C(CN2CCCC(n3ccc4cc(NC(=O)c5ccco5)ccc43)CC2)CC1 (configuration not stated) | -1.77 | 3.75 | -2.38
54 | N#Cc1cccc(NC(=O)Nc2ccc3c(c2)CCN(C2CCC2)CC3)c1 | 5.45 | 4.43 | 4.94
55 | O=C(Nc1cccc(C2=NCCN2)c1)Nc1cccc(C2=NCCN2)c1 | 1.69 | 5.37 | 1.1
56 | CNC(=O)CNC(=O)COc1cccc2ccccc12 | 2.49 | 1.21 | 2.7
57 | CN1CCN(c2cc(-c3cccc(C(F)(F)F)c3)nc(-c3ccncc3)n2)CC1 | 2.69 | 4.44 | -2.16
58 | CNCCNCc1cccc(-c2cccc(-c3nc4cccc(C)c4[nH]3)c2)c1 | 0.8 | 2.47 | 0.35
59 | COc1ccc(O)cc1/C=N/Nc1ccnc2cc(Cl)ccc12 | 7.1 | 5.98 | 9.21
60 | COc1ccc(-c2ccc(NC(=O)c3ccc(C#N)cc3)cc2)cc1CN1CCN(C)CC1 | 4.24 | 1.9 | 2.76
61 | Cc1cc(NC(=O)c2cccs2)ccc1OC1CCN(Cc2ccccc2)CC1 | 3.33 | 3.27 | 3.22
62 | Nc1nc(N)c2cc(CNc3ccc(Cl)c(Cl)c3)ccc2n1 | 8.27 | 6.41 | -0.28
63 | O=S(=O)(c1cc(Cl)ccc1Cl)N1CCCCC(c2ccc(C(F)(F)F)cc2)=N1 | 0.47 | 2.66 | 5.01
64 | CN(c1ccc(C(=O)N[C@@H](CCC(=O)O)C(=O)O)cc1)S(=O)(=O)c1ccc2nc(N)[nH]c(=O)c2c1 | 2.98 | -0.77 | 0.27
65 | O=C(Nc1nc2cc(S(=O)(=O)NCCCN3CCOCC3)ccc2n1CCCn1ccnc1)c1ccc(Cl)cc1 | 5.51 | 5.43 | 4.2
66 | Clc1ccc(-c2nc(-c3ccncc3)c[nH]2)cc1Cl | 0.68 | 0.78 | -0.87
67 | O=C(C=Cc1ccc(Cl)c(Cl)c1)NCCCCCN1CCC(CCCNC(=O)c2sc3ccccc3c2Cl)CC1 | 2.7 | 0.72 | 1.61
68 | COc1cc(F)c2nccc([C@@H](O)CN3CCC(NCc4ccc5c(n4)NC(=O)CS5)C(F)C3)c2c1 (some centres not stated) | 3.18 | 3.06 | 3.18
69 | O=C(Nc1cccc(Cl)c1)N(CCCn1ccnc1)Cc1csc(-c2ccc(CNCc3ccccc3)cc2)n1 | 5.54 | 3.76 | 4.27
70 | COc1ccc2ncc(F)c(CCN3C[C@H](CNCc4cc(F)c5c(c4)NC(=O)CO5)[C@H](O)C3)c2n1 | 3.52 | 4.83 | 0.92
71 | COc1cc(Cc2cnc(N)nc2N)cc(OCc2cccc(C(=O)O)c2)c1OC | -0.05 | -2 | 1.03
72 | Fc1ccc(Nc2ccnc3cc(-c4cccc(CN5CCCCC5)c4)ccc23)c(Cl)c1 | 4.23 | 3.95 | 3.3
73 | CCOc1cc(CC)ccc1C1CCN(CCCCNC(=O)c2ccc(NC(=O)c3ccc(C#N)cc3)cc2)CC1 | 2.45 | 0.91 | 2.06
74 | c1ccc2c(c1)CN(CC1CC1)CC1(CCN(Cc3c[nH]c4cnccc34)CC1)O2 | -0.99 | 0.39 | 0.54
